{"source": "PubChem BioAssay (NCI)", "note": "Where “and” joins values, the source holds several entries; their conditions need not be identical. Equal entries are not always repeated. This is part of a sample that, as a whole, favours compounds with a hit. Of some 83,000 tested, about 20% had one in any assay.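 Single-dose data. Exposure time 48 hours. Values below 10 considered active.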 Unmarked numbers belong to inactive results. Calls of active or inactive are those of the source.", "data": [{"tested_on": "HL-60(TB) leukemia", "test": "NCI-60 one-dose screen, 48 h (100 = growth as untreated, 0 = no growth, -100 = all killed)", "conditions": "10 µM unless noted", "values": [{"compound": "COc1ccc(C(O)c2cc3c(N)c(C(=O)Nc4ccc(Cl)cc4)sc3nc2C)cc1", "note": "(centres undefined)", "growth": "-50.1% (active)"}, {"compound": "CCCCCC(=O)OCC(=O)O[C@@H]1C[C@]2(C(C)C)O[C@@]1(C)[C@@H]1CC[C@@H](C)[C@H]1[C@@H]2OC(=O)/C=C/c1ccccc1", "growth": "78.5%"}, {"compound": "CCOC(=O)C(=Cc1cccc(Cl)c1)C(=O)OCC", "growth": "-2% (active)"}, {"compound": "CC1=CC(C)(C)NC(=S)N1c1ccc(Cl)cc1", "growth": "94.7% and 97.6%"}]}]}
